Measured values reported in PubChem BioAssay (NCI).
Compounds without any hit were thinned out: in the full panel of roughly 83,000, 20% have a hit.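 Assay: single dose, 48 h. Readout: percent growth (0 = no net growth; negative = cell death). Active: <10.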 Values without a mark were called inactive. Calls of active or inactive are those of the source.

These compounds were tested on MDA-MB-468 breast (assay: NCI-60 one-dose screen, 48 h (100 = growth as untreated, 0 = no growth, -100 = all killed)). Details: 10 µM unless noted.

Row | SMILES | growth
1 | Cn1cc(-c2nnc(N)nc2-c2cn(C)c3ccc(F)cc23)c2cc(F)ccc21 | 99.8%
2 | COc1ccc(/C=C2\CN(C(=O)C(Cl)Cl)C/C(=C\c3ccc(OC)cc3)C2=O)cc1 | -27.5% (active)
3 | CSc1nc2sc3c(c2c(=O)n1-c1ccc([N+](=O)[O-])cc1)CCCCC3 | 83%
4 | CCCOc1ccc(-c2nc(-c3ccc(N)cc3)cs2)cc1 | 110%
5 | O=C(NCCOCCOCCOCCNC(=O)c1cc2c(o1)C(=O)c1ccccc1C2=O)NC12CC3CC(CC(C3)C1)C2 | -33.8% (active)
6 | C=C1C(=O)O[C@H]2[C@H]1CC/C(COC(=O)c1ccc(Cl)nc1)=C\CC[C@@]1(C)O[C@@H]21 | -25.1% (active)
7 | Cc1ccc(OCCOCCOCCOCCOCCOc2ccc(C)n(O)c2=S)c(=S)n1O | -22.8% (active)
8 | Nc1ncc(C#Cc2cncc(NC(=O)c3cccc(C(F)(F)F)c3)c2)c2cccnc12 | 92.5%
9 | C=C1CC[C@@H](C(=O)OC)Cc2nc(C)ccc21 | 106%
10 | Cc1ccccc1NC1CC(=O)N(c2ccc(Cl)cc2Cl)C1=O (configuration not stated) | 105%
11 | O=C1/C=C/[C@@H](O)[C@@H]2C[C@@H](O)C[C@H]2/C=C/CCC[C@@H](O)CCO1 | -17% (active)
12 | Cc1ncc(C(=O)Nc2ccc(CN3CCN(C)CC3)c(C(F)(F)F)c2)cc1C#Cc1cnc(N)c2ccc(C#N)cc12 | 48.2%
13 | C/C(=C(/c1ccccc1)c1ccc(OCC(O)CN2CCOCC2)cc1)c1ccccc1 (configuration not stated) | 85.1%
14 | CCN(CC)c1ccc(/C=N/NC(=O)c2ccc(NS(C)(=O)=O)cc2)cc1 | 20.2%
15 | COc1cc2c(cc1OC)-c1ccc3cc4c(cc3c1N(CCCN1CCCCC1)C2)OCO4 | 56.5%
16 | CCOc1ccc(N=C(C)Nc2ccc(OCC)cc2)cc1 | 116%
17 | COCc1cc2c(cc1Br)OCO2 | 110%
18 | Cc1ccn2c3c(c(C(=O)O)c2c1)C(=O)c1ccccc1C3=O | 84.7%
19 | O=c1c2cccc(F)c2sc2c(N3CCNCC3)nc3ccccc3c12 | 37.2%
20 | COc1ccc(Cc2cc(-c3ccccc3)nn(Cc3ccccc3)c2=O)cc1OC | 42.9%
21 | O=C(COc1cccc2cccnc12)Nc1ccc(C(=O)/C=C/c2ccc(Cl)cc2)cc1 | 89.3%
22 | Nc1c2c(nc3ccc(Cl)cc13)CC(c1ccc(O)cc1)CC2=O (configuration not stated) | 18%
23 | O=C(c1ccc(Cl)cc1)N1CCN(c2ccnc3cc(Cl)ccc23)CC1 | 72.7%
24 | CC[C@@H](C(=O)[C@@H](C)[C@@H](O)[C@H](C)[C@@H]1O[C@@H]([C@@H](CC)C(=O)NCCc2ccc(F)cc2)CC[C@@H]1C)C1O[C@]2(C=CC(=O)[C@]3(CC[C@@](C)([C@H]4CC[C@](O)(CC)[C@H](C)O4)O3)O2)[C@H](C)C[C@@H]1C (some centres not stated) | 13.5%
25 | CCCCCCCC[C@@H]1N[C@@H](C(=O)OC)Cc2c1[nH]c1ccccc21 | 94.3%
26 | COc1cc(C(=O)NC(=S)NCc2ccncc2)cc(OC)c1OC | 94.2%
27 | CC1C=CC(OC(=O)C(C)(O)CCC(O)(C(=O)OC2CC(O)C(C(C)C)CC2(C)O)C(C)C)(C(C)C)CC1 (configuration not stated) | -69.9% [4.63 µM] (active)
